# Active and inactive are the calls of the source. Unless noted, no stated cut-off is given here; in the data, active means inhibition above about 80%; inactive means the rest.
# Key:
# [1] = ovarian cancer cell viability with rucaparib, profiling panel, oncology-focused library, rucaparib conditional (AID 1508598;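 active means normalized viability below 100% at a tested concentration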); conditions: patient-derived ovarian cancer cells, CellTiter-Glo viability, 144 h; at 5 µM; OCI-P5x cells; without rucaparib; stronger effect = lower value
# [2] = LFS_MB_P medulloblastoma growth inhibition, cell-based, chromothripsis tumors, cisplatin or BGB combos (AID 1671449); conditions: LFS_MB_P medulloblastoma cells;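 further: cells exposed for 96 hours; 0% = vehicle DMSO and 100% = killing by high DMSO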
# [3] = HDN33 neuroblastoma growth inhibition, cell-based, chromothripsis tumors, cisplatin or BGB combos (AID 1671450); conditions: HDN33 neuroblastoma cells, stronger effect = higher value;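 further: cells exposed to compound for four days; 0% = vehicle DMSO and 100% = cell killing by high DMSO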
# [4] = ICB984 medulloblastoma cell growth inhibition, synergistic combos for chromothripsis tumors, cisplatin or BGB combos (AID 1671451; call rule not given here;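 further: cells exposed for 96 hours before readout; 0% = vehicle DMSO and 100% = killing by high DMSO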); conditions: ICB984 medulloblastoma cells, drug combinations, stronger effect = higher value
# [5] = HTB85 osteosarcoma cell growth inhibition, synergistic combos for chromothripsis tumors, BGB or cisplatin IC20 combos (AID 1671453); conditions: HTB85 osteosarcoma cells, drug combinations, stronger effect = higher value;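 further: cells exposed for 96 hours before readout; 0% = vehicle DMSO and 100% = high DMSO killing control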
# [6] = MDA-MB-436 breast carcinoma cell growth inhibition, synergistic combos for chromothripsis tumors, BGB or cisplatin combos (AID 1671458; call rule not given here;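 further: cells exposed for 96 hours; 0% = vehicle DMSO and 100% = killing by high DMSO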); conditions: MDA-MB-436 breast carcinoma growth inhibition, drug combinations, stronger effect = higher value
# [7] = growth inhibition of BT084 medulloblastoma cells, cell-based, ICGC_MB145, cisplatin and BGB IC40 combos (AID 1671461); conditions: drug combinations, stronger effect = higher value;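 further: cells exposed to drugs for 96 hours; 0% = vehicle DMSO and 100% = high DMSO full killing control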
# [8] = growth inhibition of RCMB18 medulloblastoma cells, cell-based, cisplatin and BGB IC40 combos (AID 1671462); conditions: stronger effect = higher value;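 further: cells exposed to compound for four days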
# [9] = growth inhibition of CRL1545 osteosarcoma cells, cell-based, cisplatin and BGB IC20 combos (AID 1671464); conditions: stronger effect = higher value;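 further: cells exposed to compound for 96 hours before readout; 0% = vehicle DMSO and 100% = high DMSO killing control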
# [10] = measured here: with BGB IC20 combination, at 0.5 µM
# [11] = measured here: with cisplatin IC20 combination, at 0.5 µM
smiles,measurement,setting,value
Nc1ccccc1NC(=O)c1ccc(CNc2nccc(-c3cccnc3)n2)cc1,viability,[1],8.93% (active)
same,inhibition,"[2]; at 0.5 µM, stronger effect = higher value",2.35% (inactive)
same,inhibition,"[2]; measured here: combination with BGB IC20, at 0.005 µM",-20.9%
same,inhibition,"[2]; measured here: combination with BGB IC40, at 0.005 µM",-59.1%
same,inhibition,"[2]; measured here: combination with BGB IC40, at 0.05 µM",-23.9%
same,inhibition,"[2]; measured here: combination with cisplatin, at 0.5 µM, stronger effect = higher value",45.4%
same,inhibition,"[2]; measured here: combination with cisplatin, at 5 µM, stronger effect = higher value",109%
same,inhibition,"[3]; BGB combo, at 5 µM",98.8%
same,inhibition,[3]; at 0.5 µM,51.5% (inactive)
same,inhibition,"[3]; cisplatin combo, at 5 µM",100%
same,inhibition,[3]; [10],59.9%
same,inhibition,[3]; [11],50.6%
same,inhibition,"[3]; single agent, at 5 µM",99.4%
same,inhibition,"[4]; BGB IC20 combo, at 0.005 µM",8.79%
same,inhibition,"[4]; BGB IC40 combo, at 0.005 µM",19.9%
same,inhibition,"[4]; BGB IC40 combo, at 0.05 µM",92.5%
same,inhibition,[4]; at 0.5 µM,-29.5% (inactive)
same,inhibition,"[4]; cisplatin combo, at 0.05 µM",92.7%
same,inhibition,"[4]; cisplatin combo, at 0.5 µM",-33.3%
same,inhibition,"[4]; cisplatin combo, at 5 µM",-7.7%
same,inhibition,"[4]; measured here: 5 uM single agent, at 5 µM",-12.8%
same,inhibition,[5]; at 0.5 µM,18.4% (inactive)
same,inhibition,"[5]; measured here: with BGB IC20, at 0.5 µM",20.6%
same,inhibition,"[5]; measured here: with BGB IC20, at 5 µM",98.9%
same,inhibition,"[5]; measured here: with cisplatin IC20, at 0.5 µM",17.4%
same,inhibition,"[5]; measured here: with cisplatin IC20, at 5 µM",99.2%
same,inhibition,"[5]; single agent, at 5 µM",99.2%
same,inhibition,[6]; at 0.5 µM,23.7% (inactive)
same,inhibition,"[6]; measured here: BGB combination, at 0.5 µM",20.7%
same,inhibition,"[6]; measured here: BGB combination, at 5 µM",64.6%
same,inhibition,"[6]; measured here: cisplatin combination, at 0.5 µM",9.8%
same,inhibition,"[6]; measured here: cisplatin combination, at 5 µM",64%
same,inhibition,[7]; at 0.5 µM,50.1% (inactive)
same,inhibition,"[7]; cisplatin combination, at 0.5 µM",50.8%
same,inhibition,"[7]; cisplatin combination, at 5 µM",83.4%
same,inhibition,"[7]; measured here: BGB IC40 combination 0.05 uM, at 0.05 µM",-5.63%
same,inhibition,"[7]; single agent, at 5 µM",99.8%
same,inhibition,[8]; at 0.5 µM,56.4% (inactive)
same,inhibition,"[8]; cisplatin combo, at 5 µM",95.3%
same,inhibition,"[8]; measured here: BGB IC40 combination, at 0.05 µM",-6.4%
same,inhibition,"[8]; measured here: combination with cisplatin, at 0.5 µM",76.3%
same,inhibition,"[8]; single agent, at 5 µM",94.7%
same,inhibition,[9]; at 0.5 µM,66.9% (inactive)
same,inhibition,[9]; [10],49.6%
same,inhibition,[9]; [11],75.1%
same,inhibition,"[9]; single agent, at 0.05 µM",31.7%
same,inhibition,"[9]; single agent, at 5 µM",90.8%

# Source: PubChem BioAssay
